What all share (assay): DAPPL (digital affinity profiling via proximity ligation, sequencing); 10 mM Tris-HCl pH 7.5, 50 mM NaCl, 1 mM DTT, 4% glycerol, room temperature, 30 min; GST-TFs on glutathione beads, 16-mer random dsDNA library, 0.1% formaldehyde crosslink after washing; high values mean tight binding
Holding throughout (conditions): protein: recombinant; tags: N-terminal GST; dsDNA, one strand shown

In one experiment the target is T1, FLI1 (Homo sapiens, UniProt Q01543 1-452).
T1 sequence: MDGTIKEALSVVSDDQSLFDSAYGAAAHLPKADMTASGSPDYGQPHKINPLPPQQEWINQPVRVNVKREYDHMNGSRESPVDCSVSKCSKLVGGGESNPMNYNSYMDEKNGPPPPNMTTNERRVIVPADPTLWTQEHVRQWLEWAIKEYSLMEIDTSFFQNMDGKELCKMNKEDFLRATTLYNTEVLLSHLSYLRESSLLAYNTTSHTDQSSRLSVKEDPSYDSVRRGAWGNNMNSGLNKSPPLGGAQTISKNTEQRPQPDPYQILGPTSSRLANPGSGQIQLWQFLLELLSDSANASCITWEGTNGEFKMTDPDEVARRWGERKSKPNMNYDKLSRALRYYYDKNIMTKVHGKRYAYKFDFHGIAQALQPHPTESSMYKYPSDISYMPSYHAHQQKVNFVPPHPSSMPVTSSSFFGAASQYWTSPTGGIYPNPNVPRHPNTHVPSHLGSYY
The method in brief: (§1)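 In yeast, human transcription factors were expressed with a GST fusion, then pulled down on glutathione beads and given DNA barcodes. Pooled with a tag-only sample, they were exposed to 200 nmole of a 16-mer random double-stranded DNA library (Tris/NaCl/DTT/glycerol buffer, room temperature, 30 min), washed, crosslinked with 0.1% formaldehyde, proximity-ligated using BsaI/T4 ligase for 1 h at 37 °C, PCR-amplified and read on an Illumina NextSeq500. Each hexamer's frequency of reads for a factor, divided by the matching frequency for the tag-only sample, gives the binding signal.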

The target of another experiment is T2, ELK1 (Homo sapiens, UniProt P19419 1-428).
T2 sequence: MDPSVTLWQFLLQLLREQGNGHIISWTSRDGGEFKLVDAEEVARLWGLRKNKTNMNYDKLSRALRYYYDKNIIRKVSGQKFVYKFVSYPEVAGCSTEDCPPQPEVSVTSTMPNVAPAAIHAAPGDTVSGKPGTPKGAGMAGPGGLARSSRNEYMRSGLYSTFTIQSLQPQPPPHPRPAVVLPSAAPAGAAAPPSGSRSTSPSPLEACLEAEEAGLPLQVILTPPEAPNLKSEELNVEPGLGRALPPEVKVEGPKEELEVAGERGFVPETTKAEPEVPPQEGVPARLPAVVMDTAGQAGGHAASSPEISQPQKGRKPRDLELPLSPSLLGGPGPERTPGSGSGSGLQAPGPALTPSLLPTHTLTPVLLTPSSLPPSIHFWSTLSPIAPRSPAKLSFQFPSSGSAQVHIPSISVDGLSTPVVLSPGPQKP
An outline of the steps: as §1

The next experiment addresses T3, GABPA (Homo sapiens, UniProt Q06546 1-454).
T3 sequence: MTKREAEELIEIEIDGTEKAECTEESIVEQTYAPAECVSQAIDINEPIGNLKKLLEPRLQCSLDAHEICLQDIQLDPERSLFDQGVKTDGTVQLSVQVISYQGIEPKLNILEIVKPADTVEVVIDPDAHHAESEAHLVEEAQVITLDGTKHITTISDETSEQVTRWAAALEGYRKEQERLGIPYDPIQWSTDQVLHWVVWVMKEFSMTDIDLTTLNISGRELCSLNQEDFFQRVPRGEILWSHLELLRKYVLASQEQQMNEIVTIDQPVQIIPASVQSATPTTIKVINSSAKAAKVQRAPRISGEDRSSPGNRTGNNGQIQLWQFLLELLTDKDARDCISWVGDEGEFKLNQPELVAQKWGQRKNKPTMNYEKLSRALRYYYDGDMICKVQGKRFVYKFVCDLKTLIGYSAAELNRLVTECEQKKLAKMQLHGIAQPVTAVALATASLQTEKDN
The method in brief: as §1

Another experiment has as its target T4, ERG (Homo sapiens, UniProt P11308 1-479).
T4 sequence: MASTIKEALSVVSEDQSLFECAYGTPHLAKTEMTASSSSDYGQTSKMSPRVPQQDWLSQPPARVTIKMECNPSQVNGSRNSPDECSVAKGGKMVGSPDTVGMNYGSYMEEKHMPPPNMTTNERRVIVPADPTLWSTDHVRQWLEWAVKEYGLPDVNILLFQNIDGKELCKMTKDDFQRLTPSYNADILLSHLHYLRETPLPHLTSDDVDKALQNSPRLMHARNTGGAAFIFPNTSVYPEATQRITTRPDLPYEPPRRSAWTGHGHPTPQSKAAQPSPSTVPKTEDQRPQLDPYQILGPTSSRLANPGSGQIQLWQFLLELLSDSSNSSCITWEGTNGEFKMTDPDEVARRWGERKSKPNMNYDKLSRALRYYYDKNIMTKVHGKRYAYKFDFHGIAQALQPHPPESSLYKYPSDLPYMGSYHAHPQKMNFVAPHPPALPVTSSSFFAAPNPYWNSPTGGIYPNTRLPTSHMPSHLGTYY
The method in brief: as §1

The next experiment deals with ELF1 (Homo sapiens, UniProt P32519 1-619). An outline of the steps: as §1
ELF1, sequence (P32519 whole entry): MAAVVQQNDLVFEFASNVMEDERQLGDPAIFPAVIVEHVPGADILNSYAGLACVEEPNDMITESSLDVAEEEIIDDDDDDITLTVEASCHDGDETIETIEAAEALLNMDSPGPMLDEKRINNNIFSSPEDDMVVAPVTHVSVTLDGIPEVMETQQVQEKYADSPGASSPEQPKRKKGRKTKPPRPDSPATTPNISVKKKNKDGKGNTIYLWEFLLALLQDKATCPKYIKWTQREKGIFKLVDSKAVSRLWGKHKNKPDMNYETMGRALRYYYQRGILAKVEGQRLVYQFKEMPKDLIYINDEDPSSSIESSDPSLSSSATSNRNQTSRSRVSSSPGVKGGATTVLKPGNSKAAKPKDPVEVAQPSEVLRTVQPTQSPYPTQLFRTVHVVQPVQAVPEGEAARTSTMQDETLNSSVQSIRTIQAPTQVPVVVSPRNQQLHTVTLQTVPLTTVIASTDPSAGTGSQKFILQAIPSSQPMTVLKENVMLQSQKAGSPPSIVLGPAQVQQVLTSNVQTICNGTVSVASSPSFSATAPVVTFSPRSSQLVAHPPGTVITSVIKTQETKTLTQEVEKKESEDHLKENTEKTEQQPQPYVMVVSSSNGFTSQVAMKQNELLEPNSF
In the next experiment the target is T5, EHF (Homo sapiens, UniProt Q9NZC4 1-300).
T5 sequence: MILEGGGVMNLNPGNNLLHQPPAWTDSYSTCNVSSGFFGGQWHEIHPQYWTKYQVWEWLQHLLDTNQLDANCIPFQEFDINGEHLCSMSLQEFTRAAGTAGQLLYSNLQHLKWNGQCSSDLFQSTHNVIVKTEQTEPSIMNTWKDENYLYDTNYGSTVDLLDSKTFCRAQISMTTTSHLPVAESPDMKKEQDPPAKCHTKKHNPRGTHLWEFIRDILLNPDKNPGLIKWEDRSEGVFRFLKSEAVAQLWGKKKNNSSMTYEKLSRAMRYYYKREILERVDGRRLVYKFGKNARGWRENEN
An outline of the steps: as §1

For the next experiment, the target named is SPI1 (Homo sapiens, UniProt P17947 1-270). The method in brief: as §1
A further experiment addresses SPIB (Homo sapiens, UniProt Q01892 1-262). An outline of the steps:
as §1

A further experiment has as its target T6, ELK3 (Homo sapiens, UniProt P41970 1-407).
T6 sequence: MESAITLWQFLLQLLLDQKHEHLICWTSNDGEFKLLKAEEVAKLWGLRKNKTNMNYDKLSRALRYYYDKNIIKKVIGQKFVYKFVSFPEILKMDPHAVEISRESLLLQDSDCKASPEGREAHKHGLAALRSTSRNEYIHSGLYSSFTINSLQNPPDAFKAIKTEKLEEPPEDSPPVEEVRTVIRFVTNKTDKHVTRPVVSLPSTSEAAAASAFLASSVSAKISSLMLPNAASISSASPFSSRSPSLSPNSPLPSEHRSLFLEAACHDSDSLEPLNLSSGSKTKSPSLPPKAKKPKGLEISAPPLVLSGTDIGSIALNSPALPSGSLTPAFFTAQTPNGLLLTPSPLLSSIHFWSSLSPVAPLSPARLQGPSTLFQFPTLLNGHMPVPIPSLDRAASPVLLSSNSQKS
The method in brief: as §1

SPIB, sequence (Q01892 whole entry): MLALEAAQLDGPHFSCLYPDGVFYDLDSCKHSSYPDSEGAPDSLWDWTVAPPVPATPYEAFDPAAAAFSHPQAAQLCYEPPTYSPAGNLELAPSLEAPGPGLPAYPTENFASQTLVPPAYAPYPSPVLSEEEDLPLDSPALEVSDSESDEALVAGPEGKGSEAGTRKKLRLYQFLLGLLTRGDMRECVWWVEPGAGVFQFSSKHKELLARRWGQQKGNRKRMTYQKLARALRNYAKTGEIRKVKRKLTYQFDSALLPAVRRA

Turning to ATAATT, the binding signal with FLI1 was 1.31 fold enrichment (6-mer frequency, TF over GST control); with ELK1, 1.38 fold enrichment (6-mer frequency, TF over GST control); with GABPA it was 1.38 fold enrichment (6-mer frequency, TF over GST control); with ERG, 1.4 fold enrichment (6-mer frequency, TF over GST control); in the experiment with ELF1 it was 1.27 fold enrichment (6-mer frequency, TF over GST control); with EHF, 1.37 fold enrichment (6-mer frequency, TF over GST control). For the same sequence, the binding signal with SPI1 is 1.28 fold enrichment (6-mer frequency, TF over GST control); with SPIB it was 1.39 fold enrichment (6-mer frequency, TF over GST control); with ELK3, 1.42 fold enrichment (6-mer frequency, TF over GST control).

Values taken from article PMC7862700, “An all-to-all approach to the identification of sequence-specific readers for epigenetic DNA modifications on cytosine”.
